Reference: PubChem BioAssay AID1159580 (chemical genetic matrix, 2015)
Screen size: about 5,500 compounds; about 2,000 (36%) were called active. About 18% were inconclusive and are not listed. No stated cut-off is given here; in the data, active means normalized growth mostly below about 0.91 (no sharp cut-off); inconclusive means no clear call, values can overlap the other calls; inactive means mostly above about 0.92. Some of the results follow.

Assay: chemical genetic growth profiling, strain panel (AID 1159580);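 further: tested at 20 µM; growth read once vehicle control cultures reached saturation at 30 °C; 1 = growth at the plate median or of vehicle wells; lower values mean less growth of the strain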
Conditions: S. cerevisiae deletion strains, growth OD

Measured: normalized growth

CCCc1nc(C)c2c(=O)[nH]c(-c3cc(S(=O)(=O)N4CCN(CC)CC4)ccc3OCC)nn12
inactive: locus YAL021C, strain ccr4, active compounds read low 0.961 | locus YAL026C, strain drs2, active compounds read low 0.944 | locus YAL030W, strain snc1, active compounds read low 0.947 | locus YBL061C, strain skt5, active compounds read low 0.979 | locus YBR009C, strain hhf1, active compounds read low 0.975 | locus YBR023C, strain chs3, active compounds read low 0.974 | locus YBR171W, strain sec66, active compounds read low 0.967 | locus YBR231C, strain swc5, active compounds read low 0.97 | locus YBR279W, strain paf1, active compounds read low 0.981 | locus YCL011C, strain gbp2, active compounds read low 0.974 | locus YCL016C, strain dcc1, active compounds read low 0.974 | locus YCL061C, strain MRC1, active compounds read low 0.952 | locus YCL069W, strain vba3, active compounds read low 0.988 | locus YCR088W, strain abp1, active compounds read low 0.98 | locus YDL005C, strain med2, active compounds read low 0.98 | locus YDL040C, strain nat1, active compounds read low 0.985 | locus YDR001C, strain nth1, active compounds read low 0.964 | locus YDR069C, strain doa4, active compounds read low 0.951 | locus YDR137W, strain rgp1, active compounds read low 0.915 | locus YDR159W, strain sac3, active compounds read low 0.93 | locus YDR195W, strain ref2 0.938 | locus YDR297W, strain sur2, active compounds read low 0.984 | locus YDR334W, strain swr1, active compounds read low 0.913 | locus YDR335W, strain msn5, active compounds read low 0.97 | locus YDR392W, strain spt3, active compounds read low 0.964 | locus YEL003W, strain gim4, active compounds read low 0.969 | locus YEL037C, strain rad23, active compounds read low 0.985 | locus YEL061C, strain CIN8 (second series), active compounds read low 0.973 | locus YER015W, strain faa2, active compounds read low 0.983 | locus YER016W, strain bim1, active compounds read low 0.973 | locus YER111C, strain swi4, active compounds read low 0.972 | locus YER155C, strain BEM2 (second series), active compounds read low 0.945 | locus YFR010W, strain ubp6, active compounds read low 0.943 | locus YGL167C, strain pmr1, active compounds read low 0.957 | locus YGL173C, strain kem1, active compounds read low 0.949 | locus YGL227W, strain vid30, active compounds read low 0.965 | locus YGL240W, strain doc1, active compounds read low 0.921 | locus YGL253W, strain hxk2, active compounds read low 0.971 | locus YHR013C, strain ard1, active compounds read low 0.931 | locus YHR027C, strain rpn1, active compounds read low 0.942 | locus YHR030C, strain SLT2, active compounds read low 1.08 | locus YHR079C, strain IRE1, active compounds read low 1.07 | locus YHR142W, strain chs7, active compounds read low 0.971 | locus YJL092W, strain hpr5, active compounds read low 0.96 | locus YJL095W, strain BCK1 (second series), active compounds read low 0.974 | locus YJL095W, strain BCK1, active compounds read low 1.01 | locus YJL115W, strain asf1, active compounds read low 0.943 | locus YJL129C, strain trk1, active compounds read low 0.969 | locus YJL154C, strain vps35, active compounds read low 0.97 | locus YJL164C, strain tpk1, active compounds read low 0.948 | locus YJL166W, strain qcr8, active compounds read low 0.969 | locus YJL187C, strain SWE1, active compounds read low 0.972 | locus YJR066W, strain TOR1, active compounds read low 0.979 | locus YKL160W, strain elf1, active compounds read low 0.987 | locus YKR026C, strain gcn3, active compounds read low 0.973 | locus YKR091W, strain srl3, active compounds read low 0.977 | locus YLL001W, strain dnm1, active compounds read low 0.973 | locus YLL026W, active compounds read low 0.947 | locus YLL041C, strain sdh2, active compounds read low 0.96 | locus YLR027C, strain aat2, active compounds read low 0.953 | locus YLR113W, strain HOG1, active compounds read low 0.997 | locus YLR221C, strain rsa3, active compounds read low 0.978 | locus YLR258W, strain gsy2, active compounds read low 0.983 | locus YLR262C, strain YPT6 (second series), active compounds read low 0.979 | locus YLR320W, strain mms22, active compounds read low 0.964 | locus YLR342W, strain FKS1, active compounds read low 0.98 | locus YLR357W, strain rsc2, active compounds read low 0.937 | locus YLR370C, strain arc18, active compounds read low 0.966 | locus YLR384C, strain iki3, active compounds read low 0.95 | locus YML120C, strain ndi1, active compounds read low 0.981 | locus YMR058W, strain fet3, active compounds read low 0.954 | locus YMR125W, strain sto1, active compounds read low 0.969 | locus YMR129W, active compounds read low 0.981 | locus YMR205C, strain PFK2, active compounds read low 0.944 | locus YMR231W, strain pep5, active compounds read low 0.978 | locus YNL071W, strain lat1, active compounds read low 0.988 | locus YNL183C, strain NPR1, active compounds read low 0.967 | locus YNL209W, strain ssb2, active compounds read low 0.978 | locus YNL248C, strain rpa49, active compounds read low 0.966 | locus YNL322C, strain KRE1 (second series), active compounds read low 0.956 | locus YNR049C, strain mso1, active compounds read low 0.967 | locus YOR001W, strain rrp6, active compounds read low 0.956 | locus YOR070C, strain gyp1, active compounds read low 0.983 | locus YOR080W, strain dia2, active compounds read low 0.967 | locus YOR083W, strain WHI5, active compounds read low 0.946 | locus YOR106W, strain vam3, active compounds read low 0.955 | locus YOR231W, strain MKK1, active compounds read low 1.05 | locus YOR265W, strain rbl2, active compounds read low 0.98 | locus YOR270C, strain vph1, active compounds read low 0.992 | locus YOR290C, strain snf2, active compounds read low 0.938 | locus YPL051W, strain arl3, active compounds read low 0.975 | locus YPL078C, strain atp4, active compounds read low 0.97 | locus YPL106C, strain sse1, active compounds read low 0.868 | locus YPL240C, strain hsp82, active compounds read low 0.973 | locus YPL256C, strain CLN2, active compounds read low 1.09
